Out of some 5,500 compounds screened, about 2,000 (36%) were called active. Not shown: some 18% with an inconclusive outcome. No stated cut-off is given here; in the data, active means normalized growth mostly below about 0.91 (no sharp cut-off); inconclusive means no clear call, values can overlap the other calls; inactive means mostly above about 0.92. This is one part of the list.
Experiment: chemical genetic growth profiling, strain panel (AID 1159580);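 further: tested at 20 µM; growth read once vehicle control cultures reached saturation at 30 °C; 1 = growth at the plate median or of vehicle wells; lower values mean less growth of the strain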
Details: S. cerevisiae deletion strains, growth OD

Measured: normalized growth

C[N+]1(C)C2CC(OC(=O)C(CO)c3ccccc3)CC1C1OC12 (stereo unspecified)
inactive: locus YAL013W, strain DEP1, hits give low values 1.03 | locus YAL040C, strain CLN3, hits give low values 0.975 | locus YCL061C, strain MRC1 (second series), hits give low values 0.995 | locus YDR363W, strain ESC2, hits give low values 0.985 | locus YER002W, strain NOP16, hits give low values 0.997 | locus YGR229C, strain SMI1, hits give low values 1.05 | locus YMR263W, strain SAP30, hits give low values 1 | locus YMR307W, strain GAS1, hits give low values 1.01 | locus YNL128W, strain TEP1, hits give low values 0.992 | locus YNL175C, strain NOP13, hits give low values 0.973 | locus YNL197C, strain WHI3, hits give low values 0.982 | locus YNL224C, strain SQS1, hits give low values 0.988 | locus YNL322C, strain KRE1, hits give low values 1 | locus YOR083W, strain WHI5 (second series), hits give low values 0.978 | locus YPL055C, strain LGE1, hits give low values 1.02 | locus YPL241C, strain CIN2, hits give low values 0.993
